# MITF primary – human MITF inhibition, primary screen. O75030. AlphaScreen MITF homodimerization, bead proximity signal. inhibition, % at 2.6 µM. 650,000 compounds, 0.91% hits. AID 1259374; in the data active = inhibition above about 50%;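 note: 0% = vehicle wells with protein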
# GPR151 ag – activates the human receptor GPR151; 650,000 compounds, 1% hits; Q8TDV0; PathHunter beta-arrestin GPR151 cells, luminescence; activation, % at 11.2 µM; in the data active = activation above about 4.9%;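 note: 0% = median of compound wells and 100% = cells with positive control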
# Target sequence (Q8TDV0 whole entry, looked up): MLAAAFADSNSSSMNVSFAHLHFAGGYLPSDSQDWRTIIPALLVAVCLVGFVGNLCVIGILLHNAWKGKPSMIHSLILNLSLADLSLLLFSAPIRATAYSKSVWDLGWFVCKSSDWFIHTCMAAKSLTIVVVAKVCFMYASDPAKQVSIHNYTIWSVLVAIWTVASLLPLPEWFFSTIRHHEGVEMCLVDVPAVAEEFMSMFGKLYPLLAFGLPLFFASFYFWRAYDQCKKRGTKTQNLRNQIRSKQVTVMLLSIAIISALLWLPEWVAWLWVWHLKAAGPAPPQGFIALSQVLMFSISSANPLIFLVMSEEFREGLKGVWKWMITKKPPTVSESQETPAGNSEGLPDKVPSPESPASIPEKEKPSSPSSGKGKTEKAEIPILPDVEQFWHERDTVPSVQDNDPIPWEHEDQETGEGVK
# FBW7 activator – human FBW7 E3 ligase activation, primary screen; AlphaScreen FBW7–phospho-cyclin E peptide binding, activator screen; normalized activity (activation), % at 26.1 µM; 650,000 compounds, 0.13% hits; AID 1259310; in the data active = normalized activity above about 1.9%;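 note: purified mutant Fbw7 with reduced substrate affinity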
# TEAD-YAP block – TEAD-YAP interaction inhibition | HEK-TIYL cells, TEAD-Gal4/YAP UAS-luciferase luminescence | inhibition, % at 9.12 µM | 640,000 compounds, 1.4% hits | AID 1259422; in the data active = inhibition above about 32%;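 note: 0% = median of test compound wells and 100% = reference inhibitor wells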
# Numbers without * were called inactive; ! = not active in a repeat. Shown are actives, neighbours in structure and some others; about 3.5% of the full set was active somewhere.
SMILES,MITF primary,GPR151 ag,FBW7 activator,TEAD-YAP block
COc1ccccc1NC(=O)C1=C(C)NC(SCC(=O)Nc2ccc(C)c(Cl)c2)=C(C#N)C1c1ccco1 (centres undefined),-3,0,0,12
O=C(Cn1cnc2ccccc2c1=O)NNC(=S)NCc1ccccc1,-13,2,0,10
CCCOc1ccc(/C(O)=C2/C(=O)C(=O)N(CCN(C)C)C2c2ccc(F)cc2)c(C)c1 (centres undefined),11,-1,1,9
CCOc1cc(/C=C2/C(=N)N3N=C(CC)SC3=NC2=O)cc(Cl)c1OCCOc1ccccc1C,12,0,0,-11
N#CCSc1nc2cc(C(=O)N3CCc4ccccc4C3)ccc2c(=O)n1-c1ccccc1,-1,2,0,8
CCSc1nc2sccn2c(=O)c1C(=O)NCc1ncc(C(F)(F)F)cc1Cl,20,0,0,11
C/C(=N\NC(N)=S)c1cc(Cl)sc1Cl,6,0,1,33*
O=C(Nc1sc2c(c1C(=O)N1CCCCC1)CCCCC2)c1ccccc1F,1,0,0,5
COCCNC(=O)c1ccc2c(c1)N=C(C)c1c(C)ccc(C)c1S2,6,0,0,74*
CCN1CCN(CCCOc2ccc(Cl)c(Cl)c2)CC1,28,1,0,-12
Cc1ccnc(NC(=O)c2cc([N+](=O)[O-])ccc2Br)c1,-13,0,0,-19
COc1cc2nc(Nc3nc4ccccc4n3C)nc(NC3CC3)c2cc1OC,19,-1,3.6*,11
Brc1cccc(OCCCCN2CCNCC2)c1,48,0,0,0
CC(=O)Nc1cccc(-c2cnc(NCc3cccc(Cl)c3)c3nccn23)c1,-9,0,-1,69*
Cc1ccc(OC(=O)c2nc(S(C)(=O)=O)ncc2Cl)cc1C,9,-1,0,48*
c1ccc(-c2cnc(N3CCC4(CC3)OCCO4)nc2)cc1,2,-11,0,70*
Cc1ccc(-c2cccc3cnc(Nc4ccc(C(=O)N5CCOCC5)cc4)nc23)cn1,22,0,0,49*
CC(N)C(=O)Nc1ccccc1-c1ccccc1 (centres undefined),7,0,0,2
CCN1CCN(Cc2ccc(NC(=O)Nc3ccccc3)cc2)CC1,3,0,0,52*
COc1ccc(Br)cc1CNC1CCCC1,31,-1,0,-10
CCC(C(=O)NC1CCCCC1)n1ncn2c(cc3occc32)c1=O (centres undefined),10,0,0,0
COc1ccc(CCNc2cc(-c3ccc(OC)nc3)nc(N)n2)cc1,0,-1,0,51*
CCOc1ccc(-c2nnc(SCC(N)=O)n2-c2ccccc2)cc1,-11,0,1,-3
CCN(CC)Cc1c(C)[nH]c2ccc(Br)cc2c1=O,-5,2,0,3
COc1cccc(Cn2c(NCc3ccco3)nc3c2c(=O)n(C)c(=O)n3C)c1,8,1,0,40*
SMILES,MITF primary,GPR151 ag,FBW7 activator,TEAD-YAP block
Cc1ccc(C(=O)Nc2nc3ccccc3n2C)cc1,16,-3,0,41*
Cc1csc(NC(=O)CSc2nnc(-c3cccnc3)n2-c2ccccc2C)n1,-2,1,0,62*
O=C(CCSc1ccccc1)Nc1ccc(S(=O)(=O)N2CCCCCC2)cc1,8,1,0,14
c1ccc(Nc2nc(Nc3cccnc3)nc3nc[nH]c23)cc1,-4,1,0,58*
CCc1ccccc1NC(=O)c1ccc(F)c(S(=O)(=O)N2CCN(c3cccc(C)c3)C(C)C2)c1 (centres undefined),11,-1,0,35*
CNc1nc2cc([N+](=O)[O-])c([N+](=O)[O-])cc2nc1NC,9,0,0,57*
O=C(O)/C=C/C(=O)NCCc1c[nH]c2ccccc12,0,-1,0,-4
c1cnc(Nc2nc(NC3CC3)c3ncn(-c4ccsc4)c3n2)cn1,11,1,0,34*
O=C(CCCCCn1c(=O)[nH]c2ccccc2c1=O)NC1CCCCC1,-7,3,0,0
CCCC(=O)Nc1ccccc1-c1nc2cc3ccccc3cc2[nH]c1=O,-1,1,0,55*
COc1cc(Br)c(Nc2nc(-c3sc(NC(=O)c4ccccc4)nc3C)cs2)c(Br)c1,2,-5,0,42*
CCCNC1=C(N2CCCCC2)C(=O)c2ccccc2C1=O,23,-1,1,93*
O=C(CCCSc1ccc(Cl)cc1)Nc1nc(-c2ccccn2)cs1,12,0,-1,39*
CC(=O)N/N=C(\C)CC(=O)N(C)c1ccccc1,-9,-1,0,-4
O=c1oc2cc(Br)c(O)c(Br)c2s1,59*,0,-1,-4
Cc1ccccc1N1C(=O)C(Cl)=C(Cl)C1=O,21,0,1,5
COc1ccccc1C1CC(=O)c2c(ccc3ccccc23)N1 (centres undefined),4,0,0,61*
COc1cc(Nc2nc(NCCN3CCOCC3)c3ncn(-c4ccsc4)c3n2)cc(OC)c1OC,-9,1,0,49*
Cc1cc(C)c2oc(-c3cccc(NC(=O)COc4cc(C)c(Cl)c(C)c4)c3)nc2c1,-16,0,0,42*
CC1CCC(N2CCN(C(=O)c3ccccc3)CC2)CC1 (centres undefined),43,1,0,-11
CCc1c(C(=O)N/N=C/c2cccc(OC)c2O)nnn1-c1nonc1N,20,0,0,74*
O=C(Nc1ccc2c(c1)OC(F)(F)O2)c1ccco1,2,0,0,-31
CC(=O)c1cn(CC(=O)Nc2ccc(C)cc2C)c2ccccc12,2,0,0,40*
O=[N+]([O-])c1ccc(Cc2nnc(-c3ccc(Cl)cc3Cl)o2)cc1,11,0,0,52*
COc1cc(Nc2nc(Nc3cc(OC)c(OC)c(OC)c3)c3ncn(Cc4ccc(C(F)(F)F)cc4)c3n2)cc(OC)c1OC,-6,-1,0,10
SMILES,MITF primary,GPR151 ag,FBW7 activator,TEAD-YAP block
O=C(O)c1cc2c3c(c1)C1C=CCC1CN3CC1CC=CC21 (centres undefined),76*,1,0,12
CCc1c(C)nc2ncnn2c1NCCc1ccc(OC)cc1,-1,0,0,66*
COc1ccc(C(=O)Nc2nc3c(cc4c5c(cccc53)CC4)s2)cc1OC,17,-1,2.0*,-3
CC(=O)C(Cc1ccccc1)NC(=O)CN1C(=O)c2ccccc2C1=O (centres undefined),2,0,0,6
O=C1ON=C(c2ccc(Cl)cc2)/C1=C\c1ccc2c(c1)OCO2,77*,0,0,2
Cc1nc(/C=C/c2ccc(Cl)cc2)sc1C(=O)O,-3,-11,0,60*
CCCN(CCC)C(=O)C(CC)Sc1nc2n[nH]c(C)c2c(=N)n1-c1cccc(OC)c1 (centres undefined),10,1,0,50*
